An excerpt weighted towards active compounds, which were near 3.3% of everything screened.
AmpC no deterg: blocks E. coli AmpC beta-lactamase in detergent-free assay | AmpC nitrocefin hydrolysis, absorbance 480 nm, 0.0001% Triton | P00811 | actives 0.52% (n = 330,000) | Potency, µM (highest dose often 57.1 µM), inactives show top-dose activity change, negative = inhibition, hits mostly inhibitors;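 further: plate controls were no compound for no effect and no enzyme for full effect; nearly all actives have a fitted effect of over 20% in size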
Target sequence (P00811 whole entry, looked up): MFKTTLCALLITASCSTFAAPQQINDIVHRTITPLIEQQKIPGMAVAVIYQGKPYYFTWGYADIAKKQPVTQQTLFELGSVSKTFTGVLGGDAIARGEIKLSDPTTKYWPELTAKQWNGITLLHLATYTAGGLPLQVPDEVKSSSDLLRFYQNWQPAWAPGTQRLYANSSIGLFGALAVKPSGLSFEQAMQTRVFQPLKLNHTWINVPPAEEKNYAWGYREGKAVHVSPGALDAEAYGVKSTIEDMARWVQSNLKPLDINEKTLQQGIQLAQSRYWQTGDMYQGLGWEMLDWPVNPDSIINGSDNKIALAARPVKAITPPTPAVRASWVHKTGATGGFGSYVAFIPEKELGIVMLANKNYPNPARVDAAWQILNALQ
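AmpC (5.3 nM in the dispensed reagent) in 20 mM phosphate pH 7.0 with 0.01% (detergent screen) or 0.0001% Triton X-100 was preincubated with compounds for 15 min at room temperature. Nitrocefin was then added from an 800 uM solution, and hydrolysis was followed at 480 nm.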
Sm TGR inh: S. mansoni TGR enzyme inhibition; Q962Y6; purified TGR, DTNB reduction, TNB absorbance 405 nm; Potency, µM (top dose mostly 114 µM), for the others: at the highest dose activity change, negative = inhibition, hits mostly inhibitors; actives 3% (n = 360,000); further: nearly all actives have a fitted effect of over 60% in size
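Kinetic colorimetric format: TGR-catalysed, NADPH-driven DTNB reduction monitored via TNB absorbance. Enzyme dispensed at 20 nM; compound exposure 15 min at room temperature before reaction start.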
AmpC detergent: blocks E. coli AmpC beta-lactamase in detergent assay; AmpC hydrolysis of nitrocefin, absorbance 480 nm, 0.01% Triton; Potency, µM (highest dose often 114 µM), for the others: at the highest dose activity change, negative = inhibition, usual class: inhibitors; actives 0.041% (n = 370,000);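 further: 0% = no-compound wells and -100% = no-enzyme wells; nearly all actives have a fitted effect of over 25% in size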
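AmpC (5.3 nM in the dispensed reagent) in 20 mM phosphate pH 7.0 with 0.01% (detergent screen) or 0.0001% Triton X-100 was preincubated with compounds for 15 min at room temperature. Nitrocefin was then added from an 800 uM solution, and hydrolysis was followed at 480 nm.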
Numbers without * were called inactive; ? = inconclusive; / = no result given; [ ] = remark or other dose. The call rests on the fitted dose curve; in most records, active means well fitted curve in the direction sought with a large enough effect; inconclusive means small, poorly fitted or top-dose-only effect, or another doubt; inactive means no such curve, though single readings can be large; an effect the other way counts as inactive or inconclusive. Unless noted, on the % scale 0 is the no-effect control and ±100 the full control effect; potency means the concentration at half of the fitted maximal effect.

SMILES	AmpC no deterg	Sm TGR inh	AmpC detergent
O=C(N/N=C/c1ccc[nH]1)c1cc2ccccc2cc1O	14µM*	?	-7%
Oc1ccc(O)c(-c2cnns2)c1	-14%	79µM*	-3%
CS(=O)(=O)c1ccc(C(=O)OCc2nnc(-c3ccc(Cl)cc3)o2)cc1[N+](=O)[O-]	-9%	2.5µM*	3%
Cc1cc(N2CCNCC2)nc2ccccc12	-20%	22µM*	-7%
O=S1(=O)CCC(NC(=S)N2CCOCC2)C1 (configuration not stated)	3%	2%	-3%
C/C(=N\Nc1ccc(C(=O)O)cc1)c1ccc(S(=O)(=O)NCc2ccco2)cc1	-24%	9%	7%
C#CCOCCOCCOCCNc1nc(N2CCN(C(=O)C([C@@H](C)CC)n3cc(C(N)CO)nn3)CC2)nc(N2CCN(C(=O)[C@H](CCC(=O)O)n3cc(C(N)[C@H](C)CC)nn3)CC2)n1 (some centres not stated)	203%	0%	4%
CC(=O)N1CCC2(CC1)CC(=O)c1cc(OCC(=O)NCc3ccco3)ccc1O2	-5%	25µM*	?
COc1ccc(NC(=O)CS(=O)(=O)c2cn(CC(=O)N3CCOCC3)c3ccccc23)cc1OC	27%	-10%	1%
O=C(CCC(=O)N1CCN(Cc2ccc(F)cc2)CC1)Nc1nnc(C(F)(F)F)s1	159%	-9%	?
Cc1c(C(=O)NNC(=O)c2ccncc2)oc2ccc(Br)cc12	-7%	-6%	?
COc1ccc(N2CCN(C(=O)CCCC(=O)c3ccccc3)CC2)cc1	90%	3%	?
Cc1ccccc1CCNC(=O)c1cc2cc(S(=O)(=O)N3CCCCC3)ccc2n1C	/	-8%	-5%
O=C1CC(NS(=O)(=O)c2cccs2)CN1c1ccc(F)cc1 (configuration not stated)	32µM*	-6%	?
Cc1ccc(S(=O)(=O)N(C)C)cc1NC(=O)CCc1c[nH]c2ccccc12	-34%	-14%	1%
Cc1nonc1CN(C)C(=O)c1cc(COc2ccc(F)cc2Cl)on1	41%	0%	2%
CCC(c1nnnn1Cc1ccco1)N1CCC(C(N)=O)CC1 (configuration not stated)	-13%	0%	-17%
COC(=O)C1=C(c2ccc(C(C)=O)cc2)C[C@@H]2CC[C@H]1N2C(=O)NCC1CC1	-5%	22µM*	0%
Cc1oc(-c2cccc(Cl)c2)nc1CS(=O)(=O)CC(=O)NC1CC1	25%	40µM*	4%
COc1ccc(Cl)cc1NC(=O)c1cnc2sccn2c1=O	3.5µM*	0%	?
S=C(NCc1ccco1)Nc1ccccc1Cl	-19%	7.9µM*	6%
Cc1cccc(C)c1NC(=O)CN1C(=O)NC(C)(C2CC2)C1=O (configuration not stated)	-14%	/	/
CCC1CCCCN1S(=O)(=O)c1ccc(NC(=O)c2nc(SC)ncc2Cl)cc1 (configuration not stated)	/	17%	20%
COC(=O)c1ccc(COC(=O)c2ccc(C)c(S(=O)(=O)N3CCCCC3)c2)cc1	2%	-8%	?
Cc1ccc(CSc2nc(N)cc(=O)[nH]2)cc1	-16%	0%	-4%
SMILES	AmpC no deterg	Sm TGR inh	AmpC detergent
COC(=O)C1=C(c2ccc(C(C)=O)cc2)C[C@@H]2CC[C@H]1N2C(=O)NCCO	0%	0%	3%
COc1ccccc1/C=C/C(=O)/C=C/c1ccccc1O	?	20µM*	3%
Cc1cccc(-c2nc(S(=O)(=O)c3ccc(F)cc3)c(NCCCN3CCOCC3)o2)c1	189%	-8%	1%
CCOC(=O)N1CCC(NS(=O)(=O)c2ccccc2)CC1	-6%	45µM*	5%
O=C(O)CCc1ccc(-c2cccs2)n1-c1ccc(C(=O)O)cc1	-43%	7.9µM*	?
CC(=O)c1cc(OC(=O)c2ccncc2)ccc1OC(=O)c1ccncc1	-27%	-33%	2%
CCc1nccn1CCC(=O)N1CCc2c([nH]c3ccccc23)C1CC(C)C (configuration not stated)	35%	-2%	4%
Cc1nc2scc(C)n2c(=O)c1S(=O)(=O)NC(C)c1ccccc1 (configuration not stated)	1%	-8%	1%
C1CCCCCC(=NNc2nn[nH]n2)CCCCC1	-4%	-25%	1%
CCOc1ccccc1NC(=S)NC(=O)C1CC1	-1%	?	0%
Cc1ccc(C(=O)c2cn(Cc3c(F)cccc3Cl)c3nc(C)ccc3c2=O)cc1	/	1%	2%
CN(C)CC/C=C1/c2ccccc2COc2ccccc21	1%	20µM*	4%
C=CCN1C(=O)/C(=C/c2cc(C)n(-c3cccnc3)c2C)C(=O)NC1=S	-16%	?	6%
Cc1ccc(S(=O)(=O)Nc2cccc(-c3ccc(N4CCCCCC4)nn3)c2)c(C)c1	-55%	-15%	?
CCCOc1ccc(N)cc1N	-4%	1.8µM*	?
C=CCN(C)CC/C=C1\c2ccccc2CSc2ccccc21	30%	-30%	-10%
COc1cc(/C=C2\C(=N)N3N=CSC3=NC2=O)ccc1OS(=O)(=O)c1ccccc1[N+](=O)[O-]	-50%	-30%	-11%
O=[N+]([O-])c1ccc(Cl)c(S(=O)(=O)N2CCCCCC2)c1	-26%	-3%	?
COC(=O)c1ccccc1NC(=O)Cn1nc2n(C)c3ccccc3n2c(=O)c1=O	-11%	-2%	?
CCCS(=O)(=O)N1CCN(S(=O)(=O)c2ccccc2)CC1	4%	1%	4%
COc1ccc(-c2noc(CNS(=O)(=O)c3ccccc3)n2)cc1	-27%	-23%	-9%
Nc1ccccc1C(=O)c1ccccc1	-12%	6%	?
Cc1ccc(C2C(C#N)=C(N)Oc3cc4c(cc32)OCO4)cc1 (configuration not stated)	-31%	-28%	-1%
Oc1ccc2ccccc2c1/C=N/Nc1ccccc1	-59%	50µM*	?
O=C(O)C/C=C(\NC(=O)OCc1ccccc1)C(=O)OCc1ccccc1	-22%	16µM*	?
SMILES	AmpC no deterg	Sm TGR inh	AmpC detergent
COc1ccc(-c2nnc(SCc3ncc(-c4ccccc4)o3)o2)cc1	-11%	40µM*	?
Cc1ccc2c(Cl)cc(Cl)c(OCC(=O)NCCc3ccccn3)c2n1	130%	-11%	4%
Cc1cc2c(cc1S(=O)(=O)Nc1cc(C(F)(F)F)cc(C(F)(F)F)c1)OCC(=O)N2	/	-10%	-6%
COc1cccc(CNCCc2ccc3c(c2)OCO3)c1OC	-19%	40µM*	?
Cc1ccc(CNC(=O)c2ccc(Cn3nc(C)c(Cl)c3C)o2)cc1	59%	25µM*	3%
O=C(/C=N/O)Nc1ccc2sc3ccccc3c2c1	-35%	12%	-5%
N#CCCN(C(=O)COC(=O)C12CC3CC(CC(O)(C3)C1)C2)c1ccc(F)cc1	38%	-13%	3%
Cc1ccc(C)n1-c1ccc(N2CCOCC2)cc1	65%	24%	-7%
CN(C)CCN(C(=O)c1ccc(C(=O)c2ccccc2)cc1)c1nc2cc3c(cc2s1)OCCO3	-3%	3%	-14%
Cc1ccc(OCC(=O)NN=C2c3ccccc3-c3ccccc32)cc1	-11%	13%	?

Bioassay records deposited in PubChem BioAssay by National Center for Advancing Translational Sciences (NCATS).
